Results reported in PubChem BioAssay (EPA / NIEHS).
Active and inactive are the calls of the source. How the source made its calls: active means hit-call score of the fitted dose curve at least 0.9, where 1 is the maximum; inactive means score below 0.9.

Test: Tanguay_ZF_120hpf_AXIS: Oregon State University Tanguay Lab 120 Hour Post-fertilization zebrafish Assay for Axial Malformation (AID 2284398)
Description: Tanguay_ZF_120hpf is a whole embryo, multiplexed endpoint assay using zebrafish larvae exposed for 120 hours post fertilization on a 96-well plate.Tanguay_ZF_120hpf_AXIS is one of one assay component(s) measured or calculated from the Tanguay_ZF_120hpf assay. It is designed to make measurements of zebrafish development as detected with brightfield microscopy of developing zebrafish embryos.Data from the assay component Tanguay_ZF_120hpf_AXIS was analyzed into 1 assay endpoints. This assay endpoint, Tanguay_ZF_120hpf_AXIS, was analyzed in the positive analysis fitting direction relative to DMSO as the negative control and baseline of activity. Using a type of morphology reporter, gain-of-signal activity can be used to understand changes in developmentals as they relate to the whole embryo. To generalize the intended target to other relatable targets, this assay endpoint is annotated to the zebrafish development intended target family, where the subfamily is body axis morphogenesis.
Zebrafish husbandry: Tropical 5D wild-type adult zebrafish were housed in at an approximate density of 1000 per 100 gallon tank at the Sinnhuber Aquatic Research Laboratory, Oregon State University, Corvallis, OR. Each tank was kept at standard laboratory conditions of 28C on a 14-h light/10-h dark photoperiod in fish water consisting of reverse osmosis water supplemented with a commercially available salt (Instant Ocean). Spawning funnels were placed into the tanks the night prior, and embryos were collected and staged. To increase bioavailability, the chorion was enzymatically removed using pronase (63.6mg/ml, >/= 3.5U/mg, Sigma-Aldrich: P5147) at 4 hours post fertilization (hpf) using a custom automated dechorionator.Chemical exposures: Six hpf dechorionated embryos were placed 1 embryo per well in a 96-well plate prefilled with 90 ul of EM using automated embryo placement systems (AEPS). Ten microliters of each row of dilution plate 2 was added to 2 exposure plates. The final DMSO concentration used was 0.64% (vol/vol). Thirty-two embryos were also exposed to 5uM trimethyltin chloride (positive control). Plates were sealed to prevent evaporation and foil covered to reduce light exposure and kept in a 28C incubator. Embryos were statically exposed until 120 hpf. At 24 hpf, embryos were assessed for photomotor response using a custom photomotor response analysis tool (PRAT) and for developmental toxicity endpoints (MO24: mortality at 24 hpf, DP: developmental progression, SM: spontaneous movement, and NC: notochord distortion). At 120 hpf, locomotor activity was measured using Viewpoint Zebralab and assessed for 13 endpoints. Zebrafish acquisition and analysis program (ZAAP), a custom program designed to inventory, acquire, and manage zebrafish data, was used to collect developmental endpoints as either present or absent (i.e., binary responses were recorded). If mortality occurred for an embryo (at either 24 or 120 hpf), the non-mortality endpoints were not measured.
In the case of CCO[Si](CCC(F)(F)C(F)(F)C(F)(F)C(F)(F)C(F)(F)C(F)(F)F)(OCC)OCC, the outcome is reported as “inactive”. With FC(F)(F)C(F)(F)CNCC(F)(F)C(F)(F)F the outcome was “inactive”. With O=C(O)C=C(C(F)(F)F)C(F)(F)F the outcome was “inactive”. For FC(F)(F)C(F)(F)C(F)(F)C(F)(F)C(F)(F)C(F)(F)CC1CO1 (stereo not given), the outcome was “inactive”. In the case of CCCCCCCCC(F)(F)C(F)(F)C(F)(F)C(F)(F)C(F)(F)C(F)(F)F, the outcome is reported as “inactive”. In the case of N=C(N)C(F)(F)C(F)(F)C(F)(F)C(F)(F)C(F)(F)C(F)(F)C(F)(F)F, the outcome is reported as “inactive”. For O=C(O)C(F)(F)C(F)(F)C(F)(F)C(F)(F)F, the outcome was “inactive”. With O=C(O)C(F)(F)C(F)(F)OC(F)(F)F the outcome was “inactive”. In the case of O=C(O)C(F)(F)C(F)(F)C(F)(F)C(F)(F)C(F)(F)C(F)(F)C(F)(F)C(F)(F)C(F)(F)C(F)F, the outcome is reported as “inactive”. In the case of C=CC(=O)OCC(F)(F)C(F)(F)C(F)(F)C(F)(F)C(F)(F)C(F)(F)C(F)(F)F, the outcome is reported as “inactive”. For O=P(O)(O)OCCC(F)(F)C(F)(F)C(F)(F)C(F)(F)C(F)(F)C(F)(F)F, the outcome was “inactive”. In the case of FC(F)(F)C(F)(F)C(F)(F)C(F)(F)C(F)(F)CCI, the outcome is reported as “inactive”. In the case of OCC(F)(F)C(F)(F)C(F)(F)C(F)F, the outcome is reported as “inactive”. With C=C(C)C(=O)OCC(F)(F)C(F)(F)C(F)(F)C(F)(F)C(F)(F)C(F)(F)C(F)(F)F the outcome was “inactive”. For OCC(F)(F)C(F)(F)C(F)(F)C(F)(F)C(F)(F)C(F)(F)F, the outcome was “inactive”. With C=C(C)C(=O)OCC(F)(F)C(F)(F)C(F)(F)F the outcome was “inactive”. In the case of O=C(O)C(F)(F)C(F)(F)C(F)(F)C(F)(F)C(F)(F)C(F)(F)C(F)(F)C(F)(F)C(F)(F)C(F)(F)C(F)(F)C(F)(F)C(F)(F)F, the outcome is reported as “inactive”. With O=C(O)C(F)(F)C(F)(F)C(F)(F)F the outcome was “inactive”. In the case of C=CC(=O)OCC(F)(F)C(F)(F)C(F)(F)C(F)(F)COC(=O)C=C, the outcome is reported as “inactive”. With OCCCC(F)(F)C(F)(F)C(F)(F)F the outcome was “inactive”. With FC(F)(F)C(F)(F)C(F)(F)C(F)(F)C(F)(F)C(F)(F)C(F)(F)C(F)(F)CCS the outcome was “inactive”. In the case of O=C(O)C(F)(OC(F)(F)C(F)(OC(F)(F)C(F)(OC(F)(F)C(F)(F)C(F)(F)F)C(F)(F)F)C(F)(F)F)C(F)(F)F (stereo not given), the outcome is reported as “inactive”. For FC(F)(F)C(F)(F)C(F)(F)CI, the outcome was “inactive”. With C=C(C)C(=O)OCCC(F)(F)C(F)(F)C(F)(F)C(F)(F)C(F)(C(F)(F)F)C(F)(F)F the outcome was “inactive”. In the case of COC(=O)CCC(F)(F)C(F)(F)C(F)(F)C(F)(F)F, the outcome is reported as “inactive”. For FC(F)(F)C(F)(F)C(F)(F)C(F)(F)C(F)(F)C(F)(F)C(F)(F)I, the outcome was “inactive”. With O=S(=O)(OCCOC(F)(F)F)C(F)(F)F the outcome was “inactive”. With NC(=O)C(F)(F)C(F)(F)C(F)(F)C(F)(F)F the outcome was “inactive”. For OCC(F)(F)C(F)(F)C(F)(F)F, the outcome was “inactive”. In the case of O=C(O)C(F)(F)C(F)(F)C(F)(F)C(F)(F)C(F)(F)C(F)(F)C(F)(F)C(F)(F)C(F)(F)C(F)(F)C(F)(F)C(F)(F)F, the outcome is reported as “inactive”. In the case of O=C(O)C(F)(F)C(F)(F)F, the outcome is reported as “inactive”. With O=C(O)C(F)(F)C(F)(F)C(F)(F)C(F)(F)C(F)(F)C(F)(F)C(F)(F)C(F)(F)Cl the AC50 was 37.2 µM (active). For Cc1ccc(S(=O)(=O)OCC(F)(F)C(F)(F)C(F)(F)C(F)(F)C(F)(F)C(F)F)cc1, the outcome was “inactive”. With O=C(O)C(F)(F)C(F)(F)C(F)F the outcome was “inactive”. With O=C(O)C(F)(OC(F)(F)C(F)(OC(F)(F)C(F)(F)C(F)(F)F)C(F)(F)F)C(F)(F)F (stereo not given) the outcome was “inactive”. In the case of OCCCC(F)(F)C(F)(F)C(F)(F)C(F)(F)C(F)(F)C(F)(F)C(F)(F)F, the outcome is reported as “inactive”. With CC(C)(C)C(=O)CC(=O)C(F)(F)C(F)(F)C(F)(F)F the outcome was “inactive”. With FC(F)(F)C(F)(F)C(F)(F)C(F)(F)C(F)(F)C(F)(F)C(F)(F)C(F)(F)F the outcome was “inactive”. In the case of FC(F)(F)C(F)(F)C(F)(F)C(F)(F)CCI, the outcome is reported as “inactive”. In the case of OCC(F)(F)C(F)(F)C(F)(F)C(F)(F)C(F)(F)C(F)F, the outcome is reported as “inactive”.
